The values below come from PubChem BioAssay (NCI).

Experiment [1] is described as follows: NCI Yeast Anticancer Drug Screen. Data for the rad50 strain (AID 155).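 Note: 0% = growth of vehicle-only cultures of the same strain.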 The conditions noted are these: S. cerevisiae rad50 strain growth inhibition, active compounds read high. In outline:
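Inhibition values express reduced yeast growth in compound-treated cultures relative to vehicle-treated controls.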

Experiment [2] in a line: NCI Yeast Anticancer Drug Screen. Data for the mec2-1 strain (AID 157). The conditions noted are these: S. cerevisiae mec2-1 strain, active compounds read high. The essentials: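 Strain: mec2-1 (DNA repair/cell cycle alteration). Compound exposure, then growth measured; inhibition expressed relative to vehicle.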
Experiment [3] can be described thus: NCI Yeast Anticancer Drug Screen. Data for the sgs1 mgt1 strain (AID 161).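 Note: 0% = growth of cultures given vehicle only.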 The conditions noted are these: S. cerevisiae sgs1 mgt1 strain, active compounds read high. In outline: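 Mutant yeast exposed to compound; growth scored against vehicle-only wells.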
Experiment [4] can be described thus: NCI Yeast Anticancer Drug Screen. Data for the cln2 rad14 strain (AID 165).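 Note: 0% = growth equal to vehicle treated cultures.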 The conditions noted are these: S. cerevisiae cln2 rad14 strain, active compounds read high. The essentials:
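Compounds are applied to the cln2 rad14 yeast strain, and growth is then compared with that of vehicle-treated cultures to give inhibition.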

Experiment [5] in a line: NCI Yeast Anticancer Drug Screen. Data for the bub3 strain (AID 167). The conditions noted are these: S. cerevisiae bub3 mutant strain, active compounds read high. The essentials:
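Steps: expose the mutant yeast strain to compound; grow alongside vehicle-treated cultures; measure growth; express inhibition against the vehicle cultures.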

Experiment [6] can be described thus: NCI Yeast Anticancer Drug Screen. Data for the mlh1 rad18 strain (AID 175). The conditions noted are these: S. cerevisiae mlh1 rad18 strain growth inhibition, active compounds read high. In outline:
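Read-out is yeast growth inhibition, calculated against vehicle-only controls. The compound was applied to a strain engineered with DNA damage repair alterations.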

Where [7] appears, read: at 5.0 µM (retest, dose inferred, filed as 0.5).
Where [8] appears, read: at 50.0 µM (retest, dose inferred, filed as 5.0).

Each structure is given as a SMILES string. About 79,000 compounds went through this panel and 15% of them were active in at least one assay; those are over-represented in the sample as a whole. Values without a mark were called inactive. Calls of active or inactive are those of the source. Cut-off read from the data, not from the text of the source: active = growth inhibition above about 70%; inactive = the rest.

On to `C=C1C(=O)OC2C/C(C)=C/CC/C(C)=C/CCC3(COC(C)=O)OC3CC12` (stereo not given), for which the growth inhibition in experiment [1] (setting [7]) is 4%; in experiment [1] (setting [8]) it was 98% (active); in experiment [1] (at 50.0 µM), 92.7% (active); in experiment [2] (setting [7]), 14%; in experiment [2] (setting [8]), 98% (active); in experiment [2] (at 50.0 µM) it was 94.2% (active). In addition, the growth inhibition in experiment [3] (setting [7]) is 10%; in experiment [3] (setting [8]) it was 97% (active); in experiment [3] (at 50.0 µM) it was 94.2% (active); in experiment [4] (setting [7]) it was 1%; in experiment [4] (setting [8]), 95% (active); in experiment [4] (at 50.0 µM), 92.5% (active). Besides, the growth inhibition in experiment [5] (setting [7]) was 11%; in experiment [5] (setting [8]), 97% (active); in experiment [5] (at 50.0 µM) it was 93.2% (active); in experiment [6] (setting [7]), 37%; in experiment [6] (setting [8]), 98% (active); in experiment [6] (at 50.0 µM) it was 92.8% (active).

As to `COc1cc(N=Nc2cccc(S(N)(=O)=O)c2)c2ccccc2c1N`, the growth inhibition in experiment [1] (setting [7]) is -6%; in experiment [1] (setting [8]), 98% (active); in experiment [1] (at 50.0 µM), 95.3% (active); in experiment [2] (setting [7]), -2%; in experiment [2] (setting [8]) it was 99% (active); in experiment [2] (at 50.0 µM), 97.7% (active). In addition, the growth inhibition in experiment [3] (setting [7]) is 2%; in experiment [3] (setting [8]), 99% (active); in experiment [3] (at 50.0 µM), 97.4% (active); in experiment [4] (setting [7]) it was 34%; in experiment [4] (setting [8]), 98% (active); in experiment [4] (at 50.0 µM), 95.5% (active). For the same molecule, the growth inhibition was -5% in experiment [5] (setting [7]); 99% (active) in experiment [5] (setting [8]); 94.4% (active) in experiment [5] (at 50.0 µM); 5% in experiment [6] (setting [7]); 98% (active) in experiment [6] (setting [8]); 95.8% (active) in experiment [6] (at 50.0 µM).

Take `CCCCCC/C=C\CCCCCCCCCC1=C(CN2CCN(C)CC2)C(=O)C=C(OC)C1=O`: the growth inhibition is 24% in experiment [1] (setting [7]); 97% (active) in experiment [1] (setting [8]); 89.2% (active) in experiment [1] (at 50.0 µM); 24% in experiment [2] (setting [7]); 98% (active) in experiment [2] (setting [8]); 91.8% (active) in experiment [2] (at 50.0 µM). The growth inhibition in experiment [3] (setting [7]) is 99% (active); in experiment [3] (setting [8]) it was 98% (active); in experiment [3] (at 50.0 µM) it was 90.3% (active); in experiment [4] (setting [7]) it was 97% (active); in experiment [4] (setting [8]), 98% (active); in experiment [4] (at 50.0 µM) it was 89.2% (active). Moreover, the growth inhibition in experiment [5] (setting [7]) is 99% (active); in experiment [5] (setting [8]), 98% (active); in experiment [5] (at 50.0 µM) it was 91% (active); in experiment [6] (setting [7]) it was 54%; in experiment [6] (setting [8]) it was 97% (active); in experiment [6] (at 50.0 µM), 88.8% (active).

As for `O=C1C=C(Br)C(=O)C(Br)=C1`, the growth inhibition in experiment [1] (setting [7]) is 25%; in experiment [1] (setting [8]), 99% (active); in experiment [1] (at 50.0 µM), 93.8% (active); in experiment [2] (setting [7]), 21%; in experiment [2] (setting [8]) it was 99% (active); in experiment [2] (at 50.0 µM), 99.6% (active). Also, the growth inhibition in experiment [3] (setting [7]) is 13%; in experiment [3] (setting [8]) it was 98% (active); in experiment [3] (at 50.0 µM) it was 99.3% (active); in experiment [4] (setting [7]), 28%; in experiment [4] (setting [8]), 86% (active); in experiment [4] (at 50.0 µM), 25.7%. Further, the growth inhibition was 31% in experiment [5] (setting [7]); 99% (active) in experiment [5] (setting [8]); 94.2% (active) in experiment [5] (at 50.0 µM); 40% in experiment [6] (setting [7]); 99% (active) in experiment [6] (setting [8]); 97.5% (active) in experiment [6] (at 50.0 µM).

Regarding `CSc1ccc2c(c1)S[S@@](=O)N2`, the growth inhibition in experiment [1] (setting [7]) is -5%; in experiment [1] (setting [8]), 55%; in experiment [1] (at 50.0 µM), 35.9%; in experiment [2] (setting [7]), -11%; in experiment [2] (setting [8]) it was 61%; in experiment [2] (at 50.0 µM), 1.45%. The growth inhibition was 9% in experiment [3] (setting [7]); 34% in experiment [3] (setting [8]); 56.6% in experiment [3] (at 50.0 µM); -16% in experiment [4] (setting [7]); 33% in experiment [4] (setting [8]); 18.3% in experiment [4] (at 50.0 µM). Also, the growth inhibition in experiment [5] (setting [7]) is 5%; in experiment [5] (setting [8]), 96% (active); in experiment [5] (at 50.0 µM), 51.4%; in experiment [6] (setting [7]), -3%; in experiment [6] (setting [8]), 38%; in experiment [6] (at 50.0 µM), 62.5%.

Consider `c1ccc(-c2cnc3nc4ccccc4nc3n2)cc1`, for which the growth inhibition was -7% in experiment [1] (setting [7]); 89% (active) in experiment [1] (setting [8]); 94.9% (active) in experiment [1] (at 50.0 µM); 4% in experiment [2] (setting [7]); 76% (active) in experiment [2] (setting [8]); 50.6% in experiment [2] (at 50.0 µM). Moreover, the growth inhibition in experiment [3] (setting [7]) was 12%; in experiment [3] (setting [8]) it was 73% (active); in experiment [3] (at 50.0 µM) it was 95.8% (active); in experiment [4] (setting [7]) it was -11%; in experiment [4] (setting [8]), 3%; in experiment [4] (at 50.0 µM), 36.5%. In addition, the growth inhibition in experiment [5] (setting [7]) is 16%; in experiment [5] (setting [8]) it was 77% (active); in experiment [5] (at 50.0 µM), 92% (active); in experiment [6] (setting [7]), 7%; in experiment [6] (setting [8]), 93% (active); in experiment [6] (at 50.0 µM) it was 89.5% (active).

`N=C(N)c1ccc(Nc2ccc(-c3cc4ccc(C(=N)N)cc4[nH]3)cc2)cc1`: the growth inhibition was 99% (active) in experiment [1] (setting [7]); 98% (active) in experiment [1] (setting [8]); 98.5% (active) in experiment [1] (at 50.0 µM); 99% (active) in experiment [2] (setting [7]); 99% (active) in experiment [2] (setting [8]); 98.8% (active) in experiment [2] (at 50.0 µM). For the same molecule, the growth inhibition is 99% (active) in experiment [3] (setting [7]); 99% (active) in experiment [3] (setting [8]); 98.8% (active) in experiment [3] (at 50.0 µM); 99% (active) in experiment [4] (setting [7]); 98% (active) in experiment [4] (setting [8]); 98.3% (active) in experiment [4] (at 50.0 µM). Moreover, the growth inhibition in experiment [5] (setting [7]) was 99% (active); in experiment [5] (setting [8]), 98% (active); in experiment [5] (at 50.0 µM) it was 99% (active); in experiment [6] (setting [7]), 99% (active); in experiment [6] (setting [8]) it was 98% (active); in experiment [6] (at 50.0 µM) it was 98.5% (active).

`CCOC(=O)/C(=C/c1ccccn1)C(=O)c1ccccc1`: the growth inhibition was 19% in experiment [1] (setting [7]); 85% (active) in experiment [1] (setting [8]); 85.8% (active) in experiment [1] (at 50.0 µM); 18% in experiment [2] (setting [7]); 93% (active) in experiment [2] (setting [8]); 85.7% (active) in experiment [2] (at 50.0 µM). For the same molecule, the growth inhibition in experiment [3] (setting [7]) was 17%; in experiment [3] (setting [8]), 85% (active); in experiment [3] (at 50.0 µM), 84.8% (active); in experiment [4] (setting [7]) it was 39%; in experiment [4] (setting [8]), 85% (active); in experiment [4] (at 50.0 µM), 76.7% (active). Further, the growth inhibition in experiment [5] (setting [7]) is 67%; in experiment [5] (setting [8]), 96% (active); in experiment [5] (at 50.0 µM) it was 88.7% (active); in experiment [6] (setting [7]) it was 53%; in experiment [6] (setting [8]), 94% (active); in experiment [6] (at 50.0 µM) it was 79.6% (active).

Regarding `CC(C(=O)O)c1cn(Cc2ccccc2)c2ccccc12` (stereo not given), the growth inhibition was -2% in experiment [1] (setting [7]); 61% in experiment [1] (setting [8]); 4.65% in experiment [1] (at 50.0 µM); 6% in experiment [2] (setting [7]); 58% in experiment [2] (setting [8]); 43.2% in experiment [2] (at 50.0 µM). In addition, the growth inhibition in experiment [3] (setting [7]) is -28%; in experiment [3] (setting [8]), 36%; in experiment [3] (at 50.0 µM), 31.4%; in experiment [4] (setting [7]), 6%; in experiment [4] (setting [8]), 85% (active); in experiment [4] (at 50.0 µM), -8.85%. The growth inhibition in experiment [5] (setting [7]) was 21%; in experiment [5] (setting [8]), 80% (active); in experiment [5] (at 50.0 µM), -43.8%; in experiment [6] (setting [7]) it was 6%; in experiment [6] (setting [8]) it was 34%; in experiment [6] (at 50.0 µM), 38.9%.

On to `Cc1cc([N+](=O)[O-])cc(Cl)c1O`, for which the growth inhibition was -21% in experiment [1] (setting [7]); 51% in experiment [1] (setting [8]); 79.1% (active) in experiment [1] (at 50.0 µM); -6% in experiment [2] (setting [7]); 79% (active) in experiment [2] (setting [8]); 88.3% (active) in experiment [2] (at 50.0 µM). The growth inhibition in experiment [3] (setting [7]) was -4%; in experiment [3] (setting [8]) it was 87% (active); in experiment [3] (at 50.0 µM), 88% (active); in experiment [4] (setting [7]), 7%; in experiment [4] (setting [8]), 69%; in experiment [4] (at 50.0 µM), 85.2% (active). In addition, the growth inhibition in experiment [5] (setting [7]) was -21%; in experiment [5] (setting [8]), 66%; in experiment [5] (at 50.0 µM) it was 82.3% (active); in experiment [6] (setting [7]), -58%; in experiment [6] (setting [8]), 64%; in experiment [6] (at 50.0 µM), 80% (active).
